# Values joined by “and” are separate entries in the source; they are usually repeats but may differ in a detail not shown here. Equal values may be shown once. Results filed as inconclusive are left out. Where a call stands in place of a potency, no number is given. Some structures have more than one record in an assay (separate samples or runs), and their calls can disagree. Active and inactive are the calls of the source. Unless noted, the call rests on the fitted dose curve; in most records, active means well fitted cell-killing curve with a large enough effect in the repeat runs; inconclusive means weak or mixed curves, or effect the other way; inactive means no such curve, though single readings can be large or run the other way.
# Assay: qHTS assay for small molecule activators of the heat shock response signaling pathway - cell viability counter screen (AID 743209); further: nearly all actives have a fitted effect of over 50% in size
# Details: HSE-bla HeLa viability, CellTiter-Glo luminescence, 5 h; series mostly up to 62.6 µM
# Outline: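 HSE-bla HeLa; 1500 cells/well; overnight 37 C, 5% CO2; compound 5 h 37 C; LiveBLAzer B/G substrate 2.5 h RT; CellTiter-Glo 30 min RT; luminescence.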
# Potency means the concentration at half of the fitted maximal effect.
row,SMILES,Potency
1,O=[N+]([O-])c1ccc(O)c([N+](=O)[O-])c1,inactive
2,N[C@@H](Cc1ccc(N(CCCl)CCCl)cc1)C(=O)O,inactive
3,c1ccc(P(c2ccccc2)c2ccccc2)cc1,inactive
4,CCC(C)c1ccc(O)cc1 (configuration not stated),inactive
5,CC(C)=CC1C(C(=O)OCc2coc(Cc3ccccc3)c2)C1(C)C (configuration not stated),inactive
6,O=[N+]([O-])c1c(Cl)c(Cl)c(Cl)c(Cl)c1Cl,inactive
7,CC1(C)C(C=C(Cl)Cl)C1C(=O)OC(C#N)c1cccc(Oc2ccccc2)c1 (configuration not stated),inactive
8,ClC1C(Cl)C(Cl)C(Cl)C(Cl)C1Cl (configuration not stated),inactive
9,O=c1oc2ccccc2c(O)c1C(CC(O)c1ccc(-c2ccc(Br)cc2)cc1)c1ccccc1 (configuration not stated),41.3 µM (active)
10,CCCCCc1cc(O)cc(O)c1,inactive
11,CCOc1cc(Oc2ccc(C(F)(F)F)cc2Cl)ccc1[N+](=O)[O-],inactive
12,Nc1ccc(-c2ccc(N)c(N)c2)cc1N,inactive
13,Brc1ccc(Oc2cc(Br)c(Br)cc2Br)c(Br)c1,inactive
14,c1ccc(NNc2ccccc2)cc1,inactive
15,CCC(CC)Nc1c([N+](=O)[O-])cc(C)c(C)c1[N+](=O)[O-],inactive
16,CCCCN(CC)c1c([N+](=O)[O-])cc(C(F)(F)F)cc1[N+](=O)[O-],inactive
17,Oc1ccc(-c2ccccc2)cc1,inactive
18,c1nc[nH]n1,inactive
19,CCC(C)c1cc([N+](=O)[O-])cc([N+](=O)[O-])c1O (configuration not stated),inactive

row,SMILES,Potency
1,C=CC(=O)OCCO,inactive
2,Cc1c(COC(=O)[C@@H]2[C@H](/C=C(\Cl)C(F)(F)F)C2(C)C)cccc1-c1ccccc1,inactive
3,C#CCOS(=O)OC1CCCCC1Oc1ccc(C(C)(C)C)cc1 (configuration not stated),inactive
4,Cc1cc(Cl)ccc1OCCCC(=O)O,inactive
5,N#CCCCl,inactive
6,CC(C)N(C(=O)SCC(Cl)=C(Cl)Cl)C(C)C,inactive
7,Cc1cc(C)cc(C)c1,inactive
8,O=C(CCl)c1ccccc1,inactive and 24.5 µM (active)
9,CCCCNC(=O)n1c(NC(=O)OC)nc2ccccc21,inactive
10,CCOC(=O)C(C)OC(=O)c1cc(Oc2ccc(C(F)(F)F)cc2Cl)ccc1[N+](=O)[O-] (configuration not stated),inactive
11,CCC(C)(c1ccc(O)cc1)c1ccc(O)cc1,inactive
12,Cc1ccc(N)c(N)c1,inactive
13,CC(C)(c1cc(Cl)c(O)c(Cl)c1)c1cc(Cl)c(O)c(Cl)c1,inactive
14,CCC(=O)O[C@H]1CC[C@H]2[C@@H]3CCC4=CC(=O)CC[C@]4(C)[C@H]3CC[C@]12C,54.9 µM (active) and inactive
15,S=C1NCCN1,inactive
16,CC(C)C(=O)OCC(C)(C)C(OC(=O)C(C)C)C(C)C (configuration not stated),24.8 µM (active) and inactive
17,Oc1cc(Cl)ccc1Cl,inactive
18,CNC(=O)Oc1cccc2c1OC(C)(C)O2,inactive
19,CCOc1cc(C=O)ccc1O,inactive

# Assay: qHTS assay for small molecule activators of the heat shock response signaling pathway (AID 743210; active means well fitted activation curve with a large enough effect in the signal ratio in the repeat runs, with a control signal flat, not every such curve was filed as active; the % refers to the signal ratio;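 on activation: HeLa cells with beta-lactamase reporter driven by heat shock elements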)
# Details: HeLa HSE-bla reporter, beta-lactamase ratio, 5 h; series mostly up to 62.6 µM
# Outline: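 Beta-lactamase reporter read-out: FRET substrate fluorescence after 2.5 h at RT, following 5 h compound treatment at 37 C of HeLa cells carrying HSE-driven bla reporter; quantitative HTS format.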
row,SMILES,Potency
1,O=[N+]([O-])c1ccc(O)c([N+](=O)[O-])c1,inactive
2,N[C@@H](Cc1ccc(N(CCCl)CCCl)cc1)C(=O)O,inactive
3,c1ccc(P(c2ccccc2)c2ccccc2)cc1,inactive and 3.34 µM (active)
4,CCC(C)c1ccc(O)cc1 (configuration not stated),inactive
5,O=[N+]([O-])c1c(Cl)c(Cl)c(Cl)c(Cl)c1Cl,inactive
6,CC1(C)C(C=C(Cl)Cl)C1C(=O)OC(C#N)c1cccc(Oc2ccccc2)c1 (configuration not stated),inactive
7,ClC1C(Cl)C(Cl)C(Cl)C(Cl)C1Cl (configuration not stated),inactive
8,CCCCCc1cc(O)cc(O)c1,inactive
9,CCOc1cc(Oc2ccc(C(F)(F)F)cc2Cl)ccc1[N+](=O)[O-],inactive
10,Brc1ccc(Oc2cc(Br)c(Br)cc2Br)c(Br)c1,inactive
11,c1ccc(NNc2ccccc2)cc1,inactive
12,CCC(CC)Nc1c([N+](=O)[O-])cc(C)c(C)c1[N+](=O)[O-],inactive
13,CCCCN(CC)c1c([N+](=O)[O-])cc(C(F)(F)F)cc1[N+](=O)[O-],inactive
14,c1nc[nH]n1,inactive
15,CCC(C)c1cc([N+](=O)[O-])cc([N+](=O)[O-])c1O (configuration not stated),inactive
16,C=CC(=O)OCCO,inactive
17,Cc1c(COC(=O)[C@@H]2[C@H](/C=C(\Cl)C(F)(F)F)C2(C)C)cccc1-c1ccccc1,inactive
18,C#CCOS(=O)OC1CCCCC1Oc1ccc(C(C)(C)C)cc1 (configuration not stated),inactive
19,Cc1cc(Cl)ccc1OCCCC(=O)O,inactive
20,N#CCCCl,inactive
21,CC(C)N(C(=O)SCC(Cl)=C(Cl)Cl)C(C)C,inactive
22,Cc1cc(C)cc(C)c1,inactive
23,CCCCNC(=O)n1c(NC(=O)OC)nc2ccccc21,inactive
24,CCC(=O)O[C@H]1CC[C@H]2[C@@H]3CCC4=CC(=O)CC[C@]4(C)[C@H]3CC[C@]12C,inactive
25,S=C1NCCN1,inactive
26,CC(C)C(=O)OCC(C)(C)C(OC(=O)C(C)C)C(C)C (configuration not stated),inactive
27,Oc1cc(Cl)ccc1Cl,inactive
28,CNC(=O)Oc1cccc2c1OC(C)(C)O2,inactive
29,CCOc1cc(C=O)ccc1O,inactive

# From PubChem BioAssay (Tox21)
